Changes are numbered by the printed parent chain.

Common to all, as to experiment: protein-binding microarray (PBM); PBM: ~300 nM protein, 6 mM HEPES pH 7.8, 80 mM KCl, 0.5 mM EDTA, 0.5 mM EGTA, 6% glycerol, 35 ng/ul poly-dIdC, 1% milk, 1 h, room temperature; Ap Aiptasia and Nv Nematostella (sea anemones) / Co Capsaspora / Aq Amphimedon (sponge) / Dm Drosophila / Hu human; RHD is the Rel homology domain; high values mean tight binding
Common to all, as to settings: dsDNA, one strand shown

One assay concerns the target T1, GST-Ap-NF-kB RHD (Exaiptasia pallida (Aiptasia), UniProt A0A913YAJ5 2-422).
T1 sequence: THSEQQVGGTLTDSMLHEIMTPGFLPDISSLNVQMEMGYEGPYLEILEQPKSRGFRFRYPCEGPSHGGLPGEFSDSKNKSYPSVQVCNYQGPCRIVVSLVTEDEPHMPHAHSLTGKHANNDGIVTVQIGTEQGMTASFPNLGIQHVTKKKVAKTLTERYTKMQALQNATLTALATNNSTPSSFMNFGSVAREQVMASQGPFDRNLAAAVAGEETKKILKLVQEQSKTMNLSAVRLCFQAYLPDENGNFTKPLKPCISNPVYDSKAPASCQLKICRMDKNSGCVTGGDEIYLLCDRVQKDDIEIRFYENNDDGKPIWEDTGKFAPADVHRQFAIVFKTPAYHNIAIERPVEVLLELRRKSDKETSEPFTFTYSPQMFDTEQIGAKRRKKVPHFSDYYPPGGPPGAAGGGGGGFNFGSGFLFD

Assay [1] deals with T2, GST-Nv-NF-kB (Cys allele) (Nematostella vectensis, UniProt E5G601 2-411).
T2 sequence: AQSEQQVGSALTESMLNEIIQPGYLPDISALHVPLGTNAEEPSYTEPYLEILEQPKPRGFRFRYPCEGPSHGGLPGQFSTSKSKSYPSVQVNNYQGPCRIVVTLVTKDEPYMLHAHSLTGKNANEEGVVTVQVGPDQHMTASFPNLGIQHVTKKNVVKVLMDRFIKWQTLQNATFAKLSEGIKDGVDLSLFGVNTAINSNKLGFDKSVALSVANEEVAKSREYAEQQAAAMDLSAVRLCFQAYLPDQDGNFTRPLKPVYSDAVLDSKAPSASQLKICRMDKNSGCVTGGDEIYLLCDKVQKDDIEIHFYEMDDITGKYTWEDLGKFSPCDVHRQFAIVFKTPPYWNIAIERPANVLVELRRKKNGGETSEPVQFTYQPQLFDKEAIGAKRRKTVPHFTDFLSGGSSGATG

For assay [2], the target named is T3, GST-Nv-NF-kB (Ser allele) (Nematostella vectensis, UniProt A7UNT2 2-411).
T3 sequence: T2 sequence with Q21R, C66S, S207N, E215Q, V217A, E225K, A268E, D399E

Another assay addresses T4, GST-Co-NF-kB (Capsaspora owczarzaki, UniProt F1ARL5 200-546).
T4 sequence: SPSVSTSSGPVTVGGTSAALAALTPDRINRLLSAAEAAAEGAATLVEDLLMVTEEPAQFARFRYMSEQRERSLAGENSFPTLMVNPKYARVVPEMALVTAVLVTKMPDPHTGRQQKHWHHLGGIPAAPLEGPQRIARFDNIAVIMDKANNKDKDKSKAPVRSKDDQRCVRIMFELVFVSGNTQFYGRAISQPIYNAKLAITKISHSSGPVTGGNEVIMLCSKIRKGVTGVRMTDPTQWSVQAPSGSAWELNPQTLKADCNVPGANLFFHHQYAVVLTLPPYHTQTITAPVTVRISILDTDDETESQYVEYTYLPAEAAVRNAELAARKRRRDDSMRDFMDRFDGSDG

The target in the next assay is T5, GST-Dm-Relish (Drosophila melanogaster, UniProt Q94527 99-473).
T5 sequence: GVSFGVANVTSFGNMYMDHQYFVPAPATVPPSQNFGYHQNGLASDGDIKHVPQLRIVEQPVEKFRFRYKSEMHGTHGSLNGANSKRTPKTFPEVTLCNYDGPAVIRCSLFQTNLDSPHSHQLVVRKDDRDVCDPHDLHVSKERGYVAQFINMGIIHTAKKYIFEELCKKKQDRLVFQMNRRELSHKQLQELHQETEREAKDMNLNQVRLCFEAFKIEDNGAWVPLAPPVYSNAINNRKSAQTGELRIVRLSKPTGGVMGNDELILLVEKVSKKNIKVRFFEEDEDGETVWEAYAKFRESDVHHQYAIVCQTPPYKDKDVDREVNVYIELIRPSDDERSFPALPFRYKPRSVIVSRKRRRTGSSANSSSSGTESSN

A further assay concerns the target T6, GST-Aq-NF-kB (Amphimedon queenslandica, UniProt A9Y5G7 2-389).
T6 sequence: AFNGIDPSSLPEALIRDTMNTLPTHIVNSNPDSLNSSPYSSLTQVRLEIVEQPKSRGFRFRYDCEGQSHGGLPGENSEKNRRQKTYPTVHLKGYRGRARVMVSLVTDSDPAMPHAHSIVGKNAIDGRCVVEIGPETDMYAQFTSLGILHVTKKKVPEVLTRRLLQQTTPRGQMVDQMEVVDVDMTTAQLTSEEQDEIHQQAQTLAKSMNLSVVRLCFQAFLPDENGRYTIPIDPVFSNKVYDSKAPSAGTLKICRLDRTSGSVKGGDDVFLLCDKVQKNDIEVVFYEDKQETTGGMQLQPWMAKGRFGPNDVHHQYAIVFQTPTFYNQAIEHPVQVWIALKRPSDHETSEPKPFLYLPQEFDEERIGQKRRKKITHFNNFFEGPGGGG

For the next assay, the target named is GST-Hu-p50 (Homo sapiens, UniProt P19838 7-356).
GST-Hu-p50, sequence (P19838 7-356): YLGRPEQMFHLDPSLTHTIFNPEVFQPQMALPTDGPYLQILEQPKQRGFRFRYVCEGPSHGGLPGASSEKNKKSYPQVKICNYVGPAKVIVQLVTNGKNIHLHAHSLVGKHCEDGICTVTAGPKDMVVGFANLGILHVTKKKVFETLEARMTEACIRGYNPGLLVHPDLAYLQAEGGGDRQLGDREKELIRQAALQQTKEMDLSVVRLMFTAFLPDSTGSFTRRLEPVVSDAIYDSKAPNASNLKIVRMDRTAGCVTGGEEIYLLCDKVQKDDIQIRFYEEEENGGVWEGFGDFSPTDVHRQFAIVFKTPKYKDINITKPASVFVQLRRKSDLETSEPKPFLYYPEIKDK

As for “CCGATTAACATCAAAAACTCCCTTGATGTTAATCGGGTCTTGATTCGCTTGACGCTGCTG”, the binding signal in the assay with GST-Ap-NF-kB RHD worked out at 5.39 z-score; in assay [1], 7.94 z-score; in assay [2], 7 z-score; with GST-Co-NF-kB it was 1.96 z-score; with GST-Dm-Relish, 6.3 z-score; with GST-Aq-NF-kB, 7.5 z-score. The binding signal with GST-Hu-p50 came out at 5.92 z-score.
Take “CCGATTAACATCAGGGAATTGCATGATGTTAATCGGGTCTTGATTCGCTTGACGCTGCTG”: the binding signal worked out at 2.48 z-score in the assay with GST-Ap-NF-kB RHD; 4.23 z-score in assay [1]; 4.1 z-score in assay [2]; 2.6 z-score in the assay with GST-Co-NF-kB; 1.11 z-score with GST-Dm-Relish; 3.49 z-score in the assay with GST-Aq-NF-kB. Further, the binding signal with GST-Hu-p50 was found to be 3.1 z-score.
Take “CCGATTAACATCAGGGGACTTTATGATGTTAATCGGGTCTTGATTCGCTTGACGCTGCTG”: the binding signal is 7.86 z-score in the assay with GST-Ap-NF-kB RHD; 8.29 z-score in assay [1]; 7.92 z-score in assay [2]; 3.64 z-score in the assay with GST-Co-NF-kB; 8.18 z-score with GST-Dm-Relish; 7.13 z-score with GST-Aq-NF-kB. The sequence further gave a binding signal with GST-Hu-p50 of 6.72 z-score.
Turning to “CCGATTAACATCAGGGGAAGCTATGATGTTAATCGGGTCTTGATTCGCTTGACGCTGCTG”, the binding signal in the assay with GST-Ap-NF-kB RHD came out at 4.87 z-score; in assay [1], 5.26 z-score; in assay [2], 6.8 z-score; with GST-Co-NF-kB, 6.23 z-score; with GST-Dm-Relish, 3.04 z-score; with GST-Aq-NF-kB, 3.92 z-score. Also, in the assay with GST-Hu-p50, the binding signal amounted to 4.77 z-score.
Turning to “CCGATTAACATCACATAATCCCCTGATGTTAATCGGGTCTTGATTCGCTTGACGCTGCTG”, the binding signal with GST-Ap-NF-kB RHD turned out to be 7.93 z-score; in assay [1] it was 9.03 z-score; in assay [2], 9.99 z-score; with GST-Co-NF-kB it was 3.86 z-score; with GST-Dm-Relish it was 6.27 z-score; in the assay with GST-Aq-NF-kB, 6.55 z-score. Also, the binding signal in the assay with GST-Hu-p50 came to 6.8 z-score.
“CCGATTAACATCAAAAATCCCGGTGATGTTAATCGGGTCTTGATTCGCTTGACGCTGCTG”: the binding signal with GST-Ap-NF-kB RHD stood at 4.77 z-score; in assay [1], 4.4 z-score; in assay [2], 4.06 z-score; in the assay with GST-Co-NF-kB, 2.98 z-score; in the assay with GST-Dm-Relish it was 8.52 z-score; in the assay with GST-Aq-NF-kB, 5.12 z-score. This sequence also showed a binding signal with GST-Hu-p50 of 3.94 z-score.
With “CCGATTAACATCAGGGGAATAAATGATGTTAATCGGGTCTTGATTCGCTTGACGCTGCTG”, the binding signal with GST-Ap-NF-kB RHD stood at 6.25 z-score; in assay [1], 7.82 z-score; in assay [2] it was 8.47 z-score; with GST-Co-NF-kB, 8.22 z-score; with GST-Dm-Relish it was 5.48 z-score; with GST-Aq-NF-kB, 5.94 z-score. The binding signal with GST-Hu-p50 stood at 5.62 z-score.
With “CCGATTAACATCAGGGACGTCCCTGATGTTAATCGGGTCTTGATTCGCTTGACGCTGCTG”, the binding signal in the assay with GST-Ap-NF-kB RHD stood at 7.37 z-score; in assay [1], 7.13 z-score; in assay [2], 4.26 z-score; with GST-Co-NF-kB it was 1.08 z-score; in the assay with GST-Dm-Relish, 6.25 z-score; in the assay with GST-Aq-NF-kB it was 8.52 z-score. In addition, in the assay with GST-Hu-p50, the binding signal amounted to 4.54 z-score.
Take “CCGATTAACATCAGGGGAATTCATGATGTTAATCGGGTCTTGATTCGCTTGACGCTGCTG”: the binding signal is 9.45 z-score with GST-Ap-NF-kB RHD; 10.8 z-score in assay [1]; 10.8 z-score in assay [2]; 6.94 z-score with GST-Co-NF-kB; 7.6 z-score with GST-Dm-Relish; 7.5 z-score with GST-Aq-NF-kB. Also, the binding signal in the assay with GST-Hu-p50 stood at 6.83 z-score.
On to “CCGATTAACATCAAATTCCCAGGTGATGTTAATCGGGTCTTGATTCGCTTGACGCTGCTG”, for which the binding signal was 2.43 z-score with GST-Ap-NF-kB RHD; 3.11 z-score in assay [1]; 3.64 z-score in assay [2]; 3.53 z-score with GST-Co-NF-kB; 3.69 z-score in the assay with GST-Dm-Relish; 2.4 z-score with GST-Aq-NF-kB. In the assay with GST-Hu-p50, the binding signal was 4.02 z-score.
Regarding “CCGATTAACATCAACACCCCCCTTGATGTTAATCGGGTCTTGATTCGCTTGACGCTGCTG”, the binding signal amounted to 4.56 z-score with GST-Ap-NF-kB RHD; 3.85 z-score in assay [1]; 3.96 z-score in assay [2]; 2.8 z-score with GST-Co-NF-kB; 5.23 z-score with GST-Dm-Relish; 5.24 z-score in the assay with GST-Aq-NF-kB. In the assay with GST-Hu-p50, this sequence yielded a binding signal of 4.37 z-score.
As for “CCGATTAACATCATAAATCCCCATGATGTTAATCGGGTCTTGATTCGCTTGACGCTGCTG”, the binding signal with GST-Ap-NF-kB RHD amounted to 6.78 z-score; in assay [1] it was 7.56 z-score; in assay [2], 9.37 z-score; with GST-Co-NF-kB, 3.91 z-score; with GST-Dm-Relish, 7.13 z-score; in the assay with GST-Aq-NF-kB, 5.14 z-score. The same sequence displayed a binding signal with GST-Hu-p50 of 7.11 z-score.
Regarding “CCGATTAACATCACGGGGGAAAATGATGTTAATCGGGTCTTGATTCGCTTGACGCTGCTG”, the binding signal in the assay with GST-Ap-NF-kB RHD was found to be 6.86 z-score; in assay [1], 6.21 z-score; in assay [2], 9.47 z-score; with GST-Co-NF-kB it was 11.7 z-score; in the assay with GST-Dm-Relish it was 4.45 z-score; in the assay with GST-Aq-NF-kB, 5.8 z-score. This sequence came in with a binding signal with GST-Hu-p50 of 6.51 z-score.

(Values after publication PMC5700166.)
